Gal4-VP16 FLuc = VP16 counterscreen qHTS for inhibitors of ROR gamma transcriptional activity; 310,000 compounds, 3.5% hits; Drosophila S2 Gal4-VP16 UAS-luciferase, luminescence, 20 h; AID 2546, 2010; Potency, µM (highest dose often 53.6 µM), most hits filed as inhibitors;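 further: Gal4-VP16 expression switched on by copper sulfate through the metallothionein promoter; nearly all actives have a fitted effect of over 50% in size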
DT40 TDP1 CPT = qHTS for Inhibitors of human tyrosyl-DNA phosphodiesterase 1 (TDP1): qHTS in cells in presence of CPT | Potency, µM (titrated, usually from 46.2 µM), usual class: inhibitors | 420,000 compounds, 12% hits | chicken DT40 Tdp1-/-;hTDP1 cells + 20 nM CPT, ATP luminescence, 48 h | AID 686979, 2013; further: nearly all actives have a fitted effect of over 55% in size
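Chicken DT40 Tdp1-/- cells complemented with human TDP1, 400 cells/well, exposed to compounds plus 20 nM camptothecin for at least 48 h at 37 C; viability read as ATP content by CellTiter-Glo luminescence.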
LDHA block = qHTS assay for inhibitors of human lactate dehydrogenase | L-lactate dehydrogenase A chain (Homo sapiens), P00338 | purified LDHA, NADH/diaphorase-resazurin fluorescence; hits give low values | activity change, % (values are at about 110 or 230 µM) | 480,000 compounds, 0.15% hits | AID 1347041, 2019; in the data active means activity change below about -30%; inconclusive means mostly about -25% to -30%
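Enzyme activity of human lactate dehydrogenase 5 (2 nM; 0.06 mM NADH, 0.2 mM pyruvate, 5 min, RT) is measured via a resazurin/diaphorase fluorescence readout of residual NADH.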
TDP1 cell noCPT = qHTS for Inhibitors of human tyrosyl-DNA phosphodiesterase 1 (TDP1): qHTS in cells in absence of CPT; Potency, µM (highest dose often 46.2 µM), most hits filed as inhibitors; 420,000 compounds, 15% hits; DT40 Tdp1-/- hTDP1 cells, no CPT, ATP luminescence, 48 h; further: nearly all actives have a fitted effect of over 55% in size
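Camptothecin absent (DMSO only). Human TDP1-complemented DT40 knockout cells, 400 cells/well, 37 °C for minimum 48 hr; ATP measured via CellTiter-Glo, 30 min dark incubation, luminescence.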
RORgamma inh = qHTS for inhibitors of ROR gamma transcriptional activity; Nuclear receptor ROR-gamma (Mus musculus), P51450; Drosophila S2 Gal4-RORgamma UAS-luciferase reporter, 20 h; Potency, µM (series often up to 53.6 µM), most hits filed as inhibitors; 310,000 compounds, 5.4% hits; further: nearly all actives have a fitted effect of over 60% in size
Target sequence (P51450 whole entry, looked up, the tested form may be a part): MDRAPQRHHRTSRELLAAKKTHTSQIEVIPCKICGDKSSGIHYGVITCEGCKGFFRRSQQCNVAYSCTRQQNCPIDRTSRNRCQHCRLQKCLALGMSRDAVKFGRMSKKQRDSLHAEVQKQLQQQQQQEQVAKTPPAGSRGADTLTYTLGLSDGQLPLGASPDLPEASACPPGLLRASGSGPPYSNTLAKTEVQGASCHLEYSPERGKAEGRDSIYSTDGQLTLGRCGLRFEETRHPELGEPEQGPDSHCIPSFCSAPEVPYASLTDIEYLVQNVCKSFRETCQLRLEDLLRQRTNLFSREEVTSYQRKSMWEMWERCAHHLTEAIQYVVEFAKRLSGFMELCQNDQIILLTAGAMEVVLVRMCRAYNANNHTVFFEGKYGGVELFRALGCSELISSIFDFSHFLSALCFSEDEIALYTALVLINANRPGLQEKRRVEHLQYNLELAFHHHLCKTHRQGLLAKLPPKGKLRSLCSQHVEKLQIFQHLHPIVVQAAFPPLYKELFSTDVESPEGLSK
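Compounds are pin-transferred onto Drosophila Schneider cells expressing a copper-inducible Gal4–ROR gamma transactivation domain fusion. After 1 hr, copper sulfate is added to 700 uM final; luciferase is read 20 hr later.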
IL-1B inflam inh = qHTS for Inhibitors of Inflammasome Signaling: IL-1-beta AlphaLISA Primary Screen | AID 743279, 2014 | THP-1 LPS/ATP IL-1B secretion, AlphaLISA, 16 h; hits give low values | 360,000 compounds, 4.7% hits | activity change, % at 57.5 µM; in the data active means activity change below about -50%; inconclusive means mostly about -30% to -49%
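Secreted IL-1B measured by AlphaLISA bead assay after 16 h compound exposure of THP-1 cells; compounds (final up to 57.5 uM) added 1 h before LPS (250 ng/mL) and ATP (1.25 mM) stimulation; lower signal means less secretion.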
A number is an active result; – = inactive; ? = inconclusive; · = no result given; [ ] = remark or other dose. Shown are actives, neighbours in structure and some others; about 18% of the full set was active somewhere. Unless noted, the call rests on the fitted dose curve; in most records, active means well fitted curve in the direction sought with a large enough effect; inconclusive means small, poorly fitted or top-dose-only effect, or another doubt; inactive means no such curve, though single readings can be large; an effect the other way counts as inactive or inconclusive.

SMILES | Gal4-VP16 FLuc | DT40 TDP1 CPT | LDHA block | TDP1 cell noCPT | RORgamma inh | IL-1B inflam inh
COc1ccc(CCN)cc1O | · | – | – | – | · | –
O=[N+]([O-])c1nccn1CO[C@@H](CO)[C@H](O)CO | · | ? | · | – | · | ·
Cc1ccc(-n2nc3ccc(NC(=O)COc4ccccc4C)cc3n2)cc1 | · | ? | – | ? | · | ·
N#CC(C#N)=Cc1c[nH]c2ccccc12 | · | · | – | · | · | ·
CCc1ccc(NC(=O)CN2C(=O)CN=C(c3ccc(OC)cc3)c3c2sc2c3CCC2)cc1 | · | · | – | · | · | ·
CC(C)(C)C(=O)OC1=CN(Cc2ccccc2)S(=O)(=O)c2ccccc21 | · | – | – | ? | · | ·
CO/C=C(/C(=O)OC)c1ccccc1Oc1cc(Oc2ccccc2C#N)ncn1 | · | 0.243µM | · | 0.217µM | · | ·
COc1ccc2ccccc2c1CNCCc1ccccc1 | – | 23.1µM | – | ? | – | -54.6
CCOP(=S)(OCC)Oc1ccc2c(C)c(Cl)c(=O)oc2c1 | – | ? | – | 6.51µM | – | –
Cc1cnc(SCc2ccccn2)nc1C1CCCN(C(=O)c2ccc(-c3ccccc3F)cc2)C1 (stereo unspecified) | · | ? | · | 23.1µM | · | ·
Cc1cc(C)n2nc(C(=O)Nc3ccc(Cl)cc3C(=O)c3ccccc3F)nc2n1 | · | · | – | · | · | ·
ClCCN1CCCC1 | · | · | – | · | · | ·
c1ccc2c(c1)sc1ccccc12 | – | ? | · | – | – | ·
CC1C(=O)OC2O[C@]3(C)CC[C@H]4C(C)CCC1[C@]24OO3 (stereo partly specified) | – | 7.31µM | · | 1.16µM | – | ·
CC(C)NCC(O)c1ccccc1Cl (stereo unspecified) | – | – | · | – | – | ·
C=C1C(O)(c2ccccc2)C2CC[N+]1(C)CC2 (stereo unspecified) | – | – | -37.5 | – | – | –
CC(C)C(=O)c1cn(Cc2ccccc2C#N)c2ccccc12 | – | ? | – | ? | – | –
O=C1CCCC2[C@@H]3CCCN4CCC[C@@H](CN12)C34 (stereo partly specified) | – | – | · | – | – | ·
COc1ccc(CNC(=O)/C=C\c2ccc3[nH]cc(CCN(C)C)c3c2)cc1 | – | ? | · | ? | – | ·
CC(=O)Nc1cccc(-c2csc(C(O)c3cccc(Cl)c3)n2)c1 (stereo unspecified) | · | 23.1µM | – | 18.4µM | · | –
Cn1cc(C(=O)OCC(=O)NC2CCCCCCC2)c2ccccc21 | · | · | – | · | · | ·
N#CCn1c(CCl)nc2ccccc2c1=O | – | 4.6µM | – | 2.6µM | – | -56
CCOC(=O)c1ccc(N2C(=O)c3n[nH]c(-c4cccs4)c3C2c2ccc(C(C)(C)C)cc2)cc1 (stereo unspecified) | · | 16.4µM | – | 6.51µM | · | ·
c1ccc(C[n+]2ccccc2)cc1 | · | ? | – | 16µM | · | –
CCc1ccc(NC(=O)c2ccc3oc(=O)n(Cc4ccccc4)c3c2)cc1 | · | ? | – | 18µM | · | ·
COC(=O)C12CC3=CC(CC3=O)Cc3ccccc3[C@@H]1CNC2=O (stereo partly specified) | – | · | · | · | – | ·
CCOP(=O)(OCC)C(Nc1cccc([N+](=O)[O-])c1)c1ccc(OC)cc1 (stereo unspecified) | – | ? | – | 13µM | – | –

Screening data deposited in PubChem by National Center for Advancing Translational Sciences (NCATS).
